{"source": "paper PMC11574364", "data": [{"target": "SLTM (Homo sapiens, UniProt Q9NWH9)", "sequence (Q9NWH9 360-485)": "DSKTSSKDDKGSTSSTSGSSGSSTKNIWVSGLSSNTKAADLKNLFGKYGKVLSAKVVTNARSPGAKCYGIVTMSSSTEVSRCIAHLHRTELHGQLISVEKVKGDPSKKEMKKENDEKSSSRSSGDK", "assay": "protein domain microarray probed with biotinylated miRNA; Domain array: 20 mM Tris-HCl pH 7.4, 200 mM KCl, 0.2 mM EDTA, 0.05% NP40, 2 ug/ul heparin, overnight 4 C. ORF array: PBS pH 7.0 with RNase inhibitor, 100 ng RNA; high values mean tight binding", "details": "ssRNA", "units": {"binding signal": "fluorescence intensity"}, "values": [{"sequence": "UGAGGUAGUAGGUUGUGUGGUU", "binding signal": "305 ± 14.8"}, {"sequence": "UGAGGUAGUAGGUUGUAUGGUU", "binding signal": "141.8 ± 1.03"}, {"sequence": "CAGUGCAAUGAUGAAAGGGCAU", "binding signal": "123 ± 2.81"}, {"sequence": "AGAGGUAGUAGGUUGCAUAGUU", "binding signal": 123}, {"sequence": "UGAGGUAGUAGGUUGUAUAGUU", "binding signal": "57.9 ± 0.728"}, {"sequence": "UAGCUUAUCAGACUGAUGUUGA", "binding signal": "33.6 ± 0.863"}]}]}
